For orientation: inhibition means the change of the read-out against control, counted positive when it falls.

The whole screen tested about 96,000 compounds, of which about 19,000 (20%) were called active. The list is a sample of the results. Unmarked numbers belong to inactive results.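 The calls were made as follows: active = blocking of liver enzyme CYP2C9 beyond about 50% at 5 µM (limit read from the data); inactive = the rest.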

The record followed here is PubChem BioAssay AID777 (Sanford-Burnham Center for Chemical Genomics, 2007).

Cytochrome P450 2C9 (Homo sapiens), sequence (P11712 whole entry, looked up): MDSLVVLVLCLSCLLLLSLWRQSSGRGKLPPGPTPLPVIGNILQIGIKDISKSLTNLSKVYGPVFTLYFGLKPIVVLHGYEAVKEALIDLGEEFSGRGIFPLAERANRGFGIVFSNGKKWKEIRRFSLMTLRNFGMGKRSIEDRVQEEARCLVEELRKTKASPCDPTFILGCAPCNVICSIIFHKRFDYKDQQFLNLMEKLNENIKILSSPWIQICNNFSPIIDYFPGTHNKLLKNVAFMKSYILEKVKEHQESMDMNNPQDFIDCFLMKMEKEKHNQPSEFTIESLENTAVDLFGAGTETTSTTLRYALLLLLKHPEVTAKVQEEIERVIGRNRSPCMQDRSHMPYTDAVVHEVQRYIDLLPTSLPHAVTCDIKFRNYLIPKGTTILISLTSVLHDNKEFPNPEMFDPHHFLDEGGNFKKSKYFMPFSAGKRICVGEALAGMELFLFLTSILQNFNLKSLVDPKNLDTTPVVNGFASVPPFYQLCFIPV

This test concerns the target Cytochrome P450 2C9 (Homo sapiens) (UniProt P11712). Nature of the test: blockers of cytochrome P450 2C9 activity – biochemical, luminescence, ADME assay, primary screen (AID 777). The note with it: CYP2C9 Supersomes, luciferin-H conversion, at 5 µM, hits give high values.
Regarding `O=C(CN1CCN(c2ccccn2)CC1)NC1CCCCC1`, the inhibition is 23.5%.
The same measure for `O=C(CSc1nnc2scc(-c3ccc(F)cc3)n12)NCc1ccco1`: 55% (active); for `Cc1ccccc1/[N+]([O-])=C/c1ccncc1`: 12.4%.
For the molecule `COc1ccc(OC)c(/C=N/NC(=O)CSc2nnc(C)n2-c2ccccc2)c1`, the inhibition is 20.2%.
The same measure for `CCOC(=O)C1CCN(C(=O)COc2cc(C)c(Br)c(C)c2)CC1`: 15.8%; for `CCn1c(SCC(=O)Nc2ccc(S(=O)(=O)Nc3onc(C)c3C)cc2)nnc1-c1ccccc1`: 18.2%; for `CCCCc1cc(=O)oc2cc(C)cc(OCc3nn[nH]n3)c12`: 67.5% (active).
The same measure for `c1ccc(-c2ccnc3nc(-n4cccc4)nn23)cc1`: 6.8%; for `c1cncc(-c2nnc3n2C2(CCCCC2)Cc2ccccc2-3)c1`: 11.2%; for `O=C(COc1ccccc1)NCc1ccc2c(c1)OCO2`: 32.4%.
For `CCN(CC)c1ccc(NC(=O)c2ccc(Cl)nc2)cc1` the value was -69.8%; for `CC(C)c1ccc(N2CCN(C(=O)c3ccccc3NC(=O)/C=C(\C(=O)O)c3ccccc3)CC2)cc1`, 18%; for `COc1ccccc1CNC(=O)C1CCN(c2nc3ccccc3o2)CC1`, -3.9%.
As to `CC1(C)Cc2c(sc3nc(SCC(=O)NCc4ccccc4)n(-c4ccccc4)c(=O)c23)CS1`, the inhibition is -0.2%.
Turning to `Cc1cccc(S(=O)(=O)CC(=O)Nc2nc(-c3ccccc3)cs2)c1`, the inhibition is 91.4% (active).
The same measure for `CCOCCCNC(=O)C(NC(=O)c1ccc(=O)[nH]c1)c1ccc(Cl)cc1` (configuration not stated): 2.5%.
For `C=CCn1c(N)cc(=O)nc1SCC(=O)Nc1cccc2ccccc12` the value was -3.7%; for `Cc1ccc(-c2noc(CCC(=O)Nc3ccccc3N3CCN(C)CC3)n2)cc1`, 48.1%; for `CCOc1cc(/C=N/n2cnnc2)c(Br)cc1O`, 43.2%.
The same measure for `N=c1ccn(CC(=O)NC(N)=O)c2ccccc12`: -0.4%.
As for `Cc1cc(C)c(C#N)c(SCc2ccccc2C(=O)O)n1`, the inhibition is 9.5%.
The same measure for `O=C(NCc1ccccc1)C1CCCN(S(=O)(=O)c2cccs2)C1` (configuration not stated): 81.9% (active); for `CN1C(=O)c2ccc(NC(=O)c3c(F)c(F)c(F)c(F)c3F)cc2C1=O`: -24%.
Turning to `COC(=O)Nc1c(C)n(C)n(-c2ccccc2)c1=O`, the inhibition was -15.1%.
The same measure for `O=c1c([N+](=O)[O-])cc(C(F)(F)F)cn1Cc1cccc(Cl)c1`: 23.9%; for `COc1cc(CNCc2cccs2)cc(Br)c1OC`: 8.7%; for `Cc1cc(=O)[nH]c(SCC(=O)N2c3ccccc3CC2C)n1` (configuration not stated): 8%.
Turning to `CCOC(=O)NC(C(F)(F)F)(C(F)(F)F)P(=O)(c1ccccc1)c1ccccc1`, the inhibition is -2.2%.
With `CCOC(=O)c1c(NC(=O)CCC(=O)NCc2ccco2)sc2c1CCCC2`, the inhibition is 41.9%.
In the case of `Cc1noc(C)c1S(=O)(=O)N(CC(=O)Nc1ccc2c(c1)OCCO2)c1ccc(C(C)C)cc1`, the inhibition is 72.5% (active).
On to `N#C/C=C\Oc1ccc(Cl)cc1N`, for which the inhibition is -10.4%.
The same measure for `N/C(=N\OC(=O)CCc1ccccc1)c1ccc(Cl)cc1`: 8.3%; for `O=C(Nc1ccccc1-c1nnn(CC(=O)N2CCN(c3ccccc3)CC2)n1)c1cccs1`: 80.1% (active).
The same measure for `CCCn1c(=O)c(-c2ccccc2)c(O)c2ccccc21`: 1.5%.
For `COc1cccc2c1OCC1COc3c(c(=O)n(C)c(=O)n3C)C21` (configuration not stated) the value was -6%; for `Cc1cc(C(F)F)n2nc(C(=O)Nc3ccc(S(=O)(=O)NC45CC6CC(CC(C6)C4)C5)cc3)nc2n1`, 24.7%.
On to `Clc1cccc(N=C2NN=C(c3ccc4c(c3)OCCO4)CS2)c1`, for which the inhibition was 77.7% (active).
The same measure for `CC(C)N(C(=O)COC(=O)c1ccccc1C(=O)N1CCN(c2ccc(F)cc2)CC1)C(C)C`: 39.5%; for `CN(C)S(=O)(=O)c1ccc(Oc2ccc(S(=O)(=O)N(C)C)cc2)cc1`: 13.3%.
For `COc1ccc(OC)c(NC(=O)CC(Cc2ccccc2OC)C(=O)O)c1` (configuration not stated) the value was 40.6%; for `Cc1cccc2cc(CN(Cc3cccs3)C(c3nnnn3C3CCCC3)C(C)C)c(=O)[nH]c12` (configuration not stated), -38.3%; for `COc1cccc(N2C(=O)CC(N3CCN(S(=O)(=O)c4ccccc4)CC3)C2=O)c1` (configuration not stated), 6.5%.
The same measure for `Cc1ccc2oc(=O)c3cnn(CC(=O)N(Cc4ccco4)C4CCCCC4)c3c2c1`: 19.5%; for `COC(=O)CNC(c1ccccc1Cl)c1cc(Br)ccc1NC(=O)CCN1CCOCC1` (configuration not stated): 7.3%; for `O=C(O)Cc1ccc(NC(=O)c2cccs2)cc1`: -6.9%.
For the molecule `COc1ccccc1NC(=O)CSc1nnc(Cc2cccn2C)n1-c1ccc(F)cc1`, the inhibition was 62.7% (active).
The same measure for `CCOc1ccccc1Nc1nnc(SCC(=O)Nc2cc(C)on2)s1`: 7.4%; for `Cc1cc2ccccc2n1CCNC(=O)COc1ccc2ccccc2c1`: 33.5%.
For `Cc1cc(C)cc(OCC(=O)Nc2nc3ccc([N+](=O)[O-])cc3s2)c1` the value was 48.4%; for `CCCn1c(=NC(C)=O)c(C(=O)OCC)cc2c(=O)n3ccccc3nc21`, 17.1%; for `Cc1cccc2c(=O)n3c(nc12)CCCCC3`, 21%.
For `CC(=O)CSc1nnc(CSc2ncccn2)n1C1CCCCC1` the value was -10.7%; for `CC1=C2C(=O)OC(c3ccoc3)C2(C)CCC1` (configuration not stated), 57.9% (active).
As for `Cc1cccc2cc(CN(Cc3nnnn3Cc3ccccc3)C3CCCC3)c(=O)[nH]c12`, the inhibition was 91.5% (active).
For `O=C(CNC(=O)c1ccc(Cl)cc1Cl)NCC(=O)Nc1ccccc1N1CCOCC1` the value was 57.6% (active); for `CSCCC(NC(=O)COc1ccccc1)C(=O)OCC(=O)c1cc2ccccc2o1` (configuration not stated), 43.3%; for `COc1ccc(NC(=O)CCNC(=O)Cn2ccc3ccccc3c2=O)c(OC)c1`, 5.7%.
Turning to `CCN1CCN(C(=O)c2cc3cc4ccc(OC)cc4nc3s2)CC1`, the inhibition is -5.1%.
For `COC(=O)c1ccc(N(CC(=O)NC2CCCC2)C(=O)CNC(=O)c2ccco2)cc1` the value was 28.7%; for `CCCNC(=O)CN(Cc1ccccc1F)S(=O)(=O)c1ccc(C)cc1`, 74.3% (active).
For `O=C(CCCN1C(=O)CSc2ncccc21)N1CCN(c2cccc(C(F)(F)F)c2)CC1` the value was 31.1%; for `CC1CCN(CC(=O)c2c[nH]c3ccccc23)CC1`, 4.9%.
The same measure for `Cc1cc(/C=C2/SC(=O)N(CC(=O)OC(C)C)C2=O)c(C)n1C`: 5.9%; for `COc1ccc(-n2c(SCC(=O)Nc3ccc4c(c3)OCO4)nnc2C(C)N2CCCCC2)cc1` (configuration not stated): 20.2%.
Turning to `COC(=O)[C@H](Cc1ccccc1)NC(=O)N1CC(C)OC(C)C1` (some centres not stated), the inhibition is 4.3%.
Take `CCOC(=O)c1ccc(COC(=O)c2cc(=O)[nH]c3ccccc23)o1`: the inhibition was -27.9%.
In the case of `O=C(Cn1nc(Cc2cccnc2)c2ccccc2c1=O)NCC1COc2ccccc2O1` (configuration not stated), the inhibition was 66.1% (active).
